# Measurements: PubChem BioAssay (NCI)
# The panel holds about 83,000 compounds, 20% with a hit somewhere; the sample as a whole holds those more often.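 Assay: single dose, 48 h. Readout: percent growth (0 = no net growth; negative = cell death). Active: <10.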 A number with no mark means an inactive call. Active and inactive are the calls of the source.
# What was measured:
# Assay in all cases: NCI-60 one-dose screen, 48 h (100 = growth as untreated, 0 = no growth, -100 = all killed)
# Conditions in all cases: 10 µM unless noted
# [1] = test system: SK-MEL-2 melanoma
# [2] = test system: EKVX NSCLC
# [3] = test system: SN12C renal
# [4] = test system: UO-31 renal
# [5] = test system: TK-10 renal
# [6] = test system: ACHN renal
# [7] = test system: CAKI-1 renal
# [8] = test system: A498 renal
# [9] = test system: CCRF-CEM leukemia
# [10] = test system: MOLT-4 leukemia
Compound,growth [1] [%],growth [2] [%],growth [3],growth [4],growth [5] [%],growth [6],growth [7] [%],growth [8],growth [9],growth [10]
COc1cc2c(cc1OC)C(C)N(S(N)(=O)=O)CC2 (stereo not given),106,107,88.7%,81.9%,103,102%,101,102%,80%,91.8%
CCC(=O)Oc1ccc(-c2ccccc2)cc1Br,110,102,104%,102%,101,113%,98.7,63.5%,102%,111%
N#Cc1c(-c2ccccc2)cc(-c2ccccc2)n(CCCC(=O)Nc2ccccc2N)c1=O,46.4,79.1,70.5%,49.1%,104,63.8%,38.2,-5.55% (active),56.3%,47.4%
O=C1C(=O)N(Cc2ccc(-c3ccccc3)cc2)c2ccc(OC(F)(F)F)cc21,69.7,94.3,21.2%,45.5%,63.9,41.7%,31.7,84.8%,9.7% (active),30%
NS(=O)(=O)c1ccc(N=Nc2c(O)n(Cc3ccccc3)c3ccc(Cl)cc23)cc1,98.6,91.2,87.3%,81.2%,95,64.9%,64.4,78.3%,96.2%,72.2%
CCN(CC)Cc1cc(C=C2C(=O)NC(=S)NC2=O)cc(OC)c1O,119,106,100%,90.1%,110,107%,99.3,98.8%,104%,108%
O=C(NCCNc1nccc(Nc2ccc(S(=O)(=O)Nc3ccccn3)cc2)n1)c1cccc([N+](=O)[O-])c1,101,98.6,99.9%,82.5%,100,102%,93.6,83.6%,101%,93.8%
COc1ccc(-c2nc3c(ncc4ccc(=O)[nH]c43)s2)cc1,106,63.8,78.2%,72.1%,73.8,59.9%,67.6,42.3%,72.6%,31.8%
O=C(Nn1c2c(sc1=NC1CC1)C(=O)c1ccccc1C2=O)c1cc2ccc1CCc1ccc(cc1)CC2,49.5,67.5,30.9%,21.5%,115,25.6%,30.8,89.4%,22.6%,8.53% (active)
C=C1CC[C@@H]2[C@](C)(COC(C)=O)[C@H](OC(C)=O)CC[C@@]2(C)[C@@H]1CC(Nc1ccc(S(=O)(=O)Nc2ncccn2)cc1)C1=CCOC1=O (stereo not given in full),41.9,68.3,7.64% (active),-17.9% (active),35.1,-56.1% (active),50.2,79%,-26.3% (active),-8.69% (active)
Nc1cnc(C(=O)NNc2nc3cc(F)ccc3n3cccc23)cn1,75,26.2,46.6%,8.25% (active),51.3,12.9%,29.5,44.7%,21.4%,19%
Clc1ccc2c(NC3CCC(N4CCOCC4)CC3)ccnc2c1 (stereo not given),113,72.6,90.5%,75.3%,80.8,73.8%,75.1,75.5%,85.5%,74.4%
O=C(Nc1nc2ccccc2s1)c1ccc(F)cc1,114,77.8,108%,89.1%,125,98%,62.9,89.8%,101%,100%
